Measured values published in PubChem BioAssay AID743287 (Broad Institute, 2014).
Among all 370,000 compounds or so, about 2,300 (0.62%) were called active. This excerpt belongs to a sample that is enriched for actives. A number with no mark means an inactive call.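 Rule for the calls: active = lowest replicate activation of at least 40%, so every replicate reaches that level; inactive = the rest.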

Test: GLuc luminescence reporter in INS-1E cells, primary screen for activators of glucose-dependent secretion of insulin (AID 743287);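 note: 0% = median of neutral control wells and 100% = median of IBMX positive control wells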
Settings: INS-1E GLuc reporter insulin secretion, 2-3 h, at 16.6 µM, active compounds read high
For CCOC(=O)Cn1c(=O)n(Cc2ccc(OC)cc2)c(=O)c2cccnc21, the activation was 46.4% (active).
With CCC[C@H]1CCCC/C=C\CCCC(=O)OCCN1C(=O)OC(C)(C)C the activation was 66.4% (active).
For NS(=O)(=O)c1ccc(CNC(=O)c2cc(S(=O)(=O)N3CCOCC3)ccc2N2CCCC2)cc1, the activation was 46.1% (active).
Work on COc1ccc(CCNC(=O)c2nnc(CS(=O)(=O)c3ccccc3)o2)cc1OC yielded an activation of 6.41%.
With COCCNC(=S)N(CCc1c(C)[nH]c2ccc(C)cc12)Cc1cccnc1 the activation was -2.95%.
CC(C)(C)Oc1ccccc1Nc1nc(NCCO)nc(N2CCCC2)n1 showed an activation of -9.68%.
In the case of COc1ccc(C2CC(=O)Nc3sc(=N)c4c(N)c(C#N)c(N)nc4c32)cc1OC (stereo unspecified), the activation is reported as 70.3% (active).
C[C@@H]1CN([C@H](C)CO)C(=O)c2cccc(NC(=O)CCCCCC(=O)Nc3ccccc3N)c2O[C@H]1CN(C)Cc1ccc(Oc2ccccc2)cc1 gave an activation of -51.6%.
In the case of CNC(=S)N/N=C/c1ccc(OCc2ccccc2)c(Br)c1, the activation is reported as 107% (active).
COc1ccc(C(=O)N(C)Cc2ccc(OC)c(OC)c2OC)cc1S(=O)(=O)N1CCOCC1 gave an activation of -3.04%.
Compound COC(=O)C1=C(C)N(Cc2cccc(C(F)(F)F)c2)C(=NCc2cccc(C(F)(F)F)c2)NC1c1ccccc1C(F)(F)F (stereo unspecified) has an activation of 23.9%.
With C/C=C/c1ccc(C2[C@H]3CNC[C@@H]2N3CC2CCOCC2)cc1 (stereo partly specified) the activation was 8.12%.
For O=C(COc1cccc2c1CCNC2=O)NC1CCCCC1, the activation was 44.9% (active).
Work on O=C(Cc1ccncc1)N1CC[C@@H]2[C@@H](CO)Nc3ccc(C4=CCCCC4)cc3[C@@H]21 yielded an activation of 8.52%.
In the case of CO[C@@H]1CN(C)C(=O)c2cc(NS(=O)(=O)CC(F)(F)F)ccc2OC[C@H](C)N(Cc2ccccn2)C[C@@H]1C, the activation is reported as 11.8%.
In the case of CC1CN(C(=S)Nc2ccc(Br)cc2Cl)CC(C)O1 (stereo unspecified), the activation is reported as -10.5%.
Compound CNC[C@@H]1Oc2ccc(NC(C)=O)cc2CC(=O)N(C)C[C@@H]1C has an activation of 3.12%.
CCc1nc2c(OCc3ccc(F)c(F)c3)cccn2c1N(C)C(=O)c1ccco1 showed an activation of -1.95%.
For COc1ccc2c3c(n(C)c2c1)[C@H](CO)N(Cc1ccccc1Cl)CC31CN(C(=O)CN(C)C)C1, the activation was 11.4%.
Compound C/C=C/c1ccc([C@@H]2[C@@H](CN(C)C(C)=O)N(C(=O)C3CC3)[C@H]2CO)cc1 has an activation of -3.3%.
In the case of CCc1nc2c(OCCC3CCCCC3)cccn2c1N(C)C(=O)c1ccco1, the activation is reported as 42% (active).
Compound CCOc1ccc(C(C)NC(=O)CN2C(=O)NC3(CCCCC3)C2=O)cc1OCC (stereo unspecified) has an activation of 5.62%.
In the case of CC1CC(=S)Nc2ccccc2N1Cc1ccccc1 (stereo unspecified), the activation is reported as -14.5%.
With CN(C)C(=O)C[C@H]1CC[C@@H](NC(=O)Nc2cccc(F)c2)[C@H](CO)O1 the activation was 3.3%.
With C[C@H](O)C#Cc1ccc2c(c1)O[C@H](CN(C)C(=O)C1CCCCC1)[C@@H](C)CN([C@H](C)CO)S2(=O)=O the activation was 4.13%.
COc1ccc(NC(=O)C2Cc3c(-c4cccc(NC(C)=O)c4)ccnc3O2)cc1OC (stereo unspecified) showed an activation of -7.03%.
With CC(C)(C)C(=O)c1c(N)[nH]c(C(=O)c2ccccc2)c1-c1ccc(F)cc1 the activation was 0.681%.
For CCCCOC(=O)c1ccc(NC(c2ccc(C)cc2)P(=O)(OC)OC)cc1 (stereo unspecified), the activation was -63.4%.
With COc1ccc(NC(=O)Nc2cccc3c2O[C@H](CN(C)Cc2ccncc2)[C@@H](C)CN([C@@H](C)CO)C3=O)cc1 the activation was 3.69%.
With COC(=O)C1=C(C)N(Cc2cccc(C(F)(F)F)c2)C(=NCc2ccccc2)NC1c1ccccc1C(F)(F)F (stereo unspecified) the activation was 198% (active).
O=C(COc1ccccc1O)NC1CCCC1 showed an activation of 11.6%.
With CCOc1ccc(NC(=O)CSc2nc3ccccc3c(=O)n2Cc2cccs2)cc1 the activation was 60.2%.
Compound CCOC(=O)c1sc2nc(C)nc(SCC(N)=O)c2c1C has an activation of 13.1%.
Work on C[C@H]1CN([C@@H](C)CO)C(=O)Cc2cc(NC(=O)NC3CCCCC3)ccc2O[C@H]1CN(C)S(=O)(=O)c1ccccc1 yielded an activation of -7.37%.
Compound C[C@H](CO)N1C[C@H](C)[C@@H](CN(C)S(=O)(=O)c2cccc(F)c2)Oc2ncc(-c3cccc(F)c3)cc2C1=O has an activation of 3.46%.
C[C@H](CO)N1C[C@H](C)[C@@H](CN(C)Cc2ccccc2)Oc2c(NC(=O)CCCCCC(=O)Nc3ccccc3N)cccc2C1=O showed an activation of -7.28%.
In the case of COc1ccc(CNC(=O)COC(=O)CCS(=O)(=O)c2ccc(C)cc2)cc1OC, the activation is reported as 45.1% (active).
Compound CNC[C@@H]1Oc2cc(-c3ccccc3OC)ccc2S(=O)(=O)N([C@H](C)CO)C[C@H]1C has an activation of 5.62%.
O=C(C1CCOCC1)N1CC(=O)N2[C@H](CO)[C@H](c3ccc(C#CC4CCCCC4)cc3)[C@H]2C1 showed an activation of 6.98%.
For Cc1ccc(S(=O)(=O)N(C)C[C@@H]2Oc3ccc(NC(=O)C4CCCCC4)cc3CC(=O)N([C@@H](C)CO)C[C@H]2C)cc1, the activation was -11.4%.
For Cc1cc(C(=O)Nc2cccc3c2O[C@H](CN(C)C(=O)Nc2ccccc2)[C@@H](C)CN([C@H](C)CO)C3=O)n(C)n1, the activation was 26.8%.
O=C(c1cnccn1)N1CC(=O)N2[C@H](C1)[C@@H](c1ccc(C3=CCCCC3)cc1)[C@@H]2CO showed an activation of -9.9%.
With C[C@H]1CN([C@@H](C)CO)C(=O)c2cc(NC(=O)Cc3cn(C)c4ccccc34)ccc2O[C@@H]1CN(C)Cc1ccc(Cl)c(Cl)c1 the activation was 7.56%.
Work on Cc1cc(NCc2cccnc2)no1 yielded an activation of -3.31%.
In the case of CC(=O)N1[C@H](CN(C)S(=O)(=O)c2ccccc2)[C@H](c2ccccc2)[C@@H]1CO, the activation is reported as 2.97%.
In the case of CCOc1ccc(/C=N/NC(=O)CSc2ccccn2)cc1O, the activation is reported as 47.7% (active).
C[C@H](CO)N1C[C@H](C)[C@H](CN(C)S(C)(=O)=O)Oc2ncc(C#CCN(C)C)cc2C1=O gave an activation of 18.2%.
For CC1CN(Cc2ccccc2)C(=S)NC1=O (stereo unspecified), the activation was 41.2% (active).
Work on Cc1ccc(S(=O)(=O)N(C)C[C@H]2Oc3c(NS(=O)(=O)c4ccc(Cl)cc4)cccc3C(=O)N([C@H](C)CO)C[C@@H]2C)cc1 yielded an activation of 11.6%.
In the case of COC(=O)c1c(C)oc(C)c1S(=O)(=O)Nc1ccc(C(C)C)cc1, the activation is reported as 52.6% (active).
With CCOC(=O)C1(Cc2cccc(OC)c2)CCN(C(C)COC)CC1 (stereo unspecified) the activation was 5.01%.
Compound COc1ccc2c3c([nH]c2c1)[C@H](CO)N(C(=O)Nc1ccc(F)cc1)CC31CCN(C(=O)Nc2c(C)noc2C)CC1 has an activation of -8.35%.
In the case of O=C(CNC(=O)c1cc(S(=O)(=O)N2CCOCC2)ccc1N1CCCC1)Nc1ccc(F)c(F)c1, the activation is reported as -28.2%.
Work on Cc1noc(C)c1NC(=O)N(C)C[C@@H]1Oc2c(NC(=O)CCCCCC(=O)Nc3ccccc3N)cccc2C(=O)N([C@H](C)CO)C[C@@H]1C yielded an activation of -5.82%.
COC(=O)N1Cc2ccnnc2CC1c1ccccc1Br (stereo unspecified) gave an activation of 5.66%.
With C[C@@H]1CN([C@@H](C)CO)C(=O)c2cc(/C=C/c3ccccc3)cnc2O[C@H]1CN(C)C(=O)C1CCC1 the activation was -16.6%.
